Experimental data as given in PubChem BioAssay (Tox21).
Where “and” joins values, the source holds several entries; their conditions need not be identical. Identical values can stand only once. Calls of active or inactive are those of the source. Unless noted, the call rests on the fitted dose curve; in most records, active means well fitted curve in the direction sought with a large enough effect in the repeat runs; inconclusive means weak or mixed curves; inactive means no such curve, though single readings can be large; an effect the other way counts as inactive or inconclusive.

Columns and labels:
[1] = qHTS assay for small molecules that induce genotoxicity in human embryonic kidney cells expressing luciferase-tagged ATAD5 (AID 651632); further: nearly all actives have a fitted effect of over 15% in size
Method in brief: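 Test compounds were delivered by pin tool onto HEK293T reporter cells (2,000/well) expressing ATAD5 fused to luciferase. After 16 hr at 37C, 5% CO2, Amplite was added for 30 min at room temperature and luminescence was measured.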

[2] = qHTS assay to test for compound auto fluorescence at 535 nm (green) in HEK293 cells (AID 720680)
[3] = qHTS assay to test for compound auto fluorescence at 460 nm (blue) in HepG2 cell free culture (AID 720685)
Method in brief: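 Cell-free plates of MEM plus 10% FBS received 23 nL compound or DMSO vehicle; blue-channel (405/460 nm) intensity scored against triamterene as reference fluorophore.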

[4] = qHTS assay for identifying genotoxic compounds that show differential cytotoxicity against isogenic chicken DT40 cell lines with known DNA damage response pathways - wild type cell line (AID 743012); further: nearly all actives have a fitted effect of over 60% in size; further: potency means the concentration at half of the fitted maximal effect
Method in brief: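 300 wt DT40 cells/well; cpd (DMSO) pintool-transferred after ~0.5 h at 37 C/5% CO2; 40 h incubation; CellTiter-Glo added, 30 min RT; luminescence read.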

[5] = qHTS assay for identifying genotoxic compounds that show differential cytotoxicity against isogenic chicken DT40 cell lines with known DNA damage response pathways - Rev3 mutant cell line (AID 743014); further: nearly all actives have a fitted effect of over 55% in size; further: potency means the concentration at half of the fitted maximal effect
[6] = qHTS assay for identifying genotoxic compounds that show differential cytotoxicity against isogenic chicken DT40 cell lines with known DNA damage response pathways - Rad54/Ku70 mutant cell line (AID 743015); further: nearly all actives have a fitted effect of over 60% in size; further: potency means the concentration at half of the fitted maximal effect
[7] = qHTS assay to identify small molecule antagonists of the androgen receptor (AR) signaling pathway - cell viability counter screen (AID 743033; further: nearly all actives have a fitted effect of over 45% in size)
[8] = qHTS assay to identify small molecule antagonists of the thyroid receptor (TR) signaling pathway - cell viability counter screen (AID 743064); further: nearly all actives have a fitted effect of over 50% in size; further: potency means the concentration at half of the fitted maximal effect
Method in brief: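 GH3.TRE-Luc rat pituitary cells dosed after 4 hr plating, co-stimulated with T3 at 1 nM final, incubated 23.5 h at 37 C. Viability measured in the same wells by CellTiter-Fluor fluorescence after 30 min further at 37 C.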

[9] = qHTS assay to identify small molecule antagonists of the thyroid receptor (TR) signaling pathway (AID 743065); further: nearly all actives have a fitted effect of over 55% in size; further: potency means the concentration at half of the fitted maximal effect
Method in brief: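 Antagonism measured as loss of luciferase signal in GH3 cells stably carrying a TRE-luciferase reporter, co-treated with compound and T3 (1 nM final) for 23.5 h at 37 C. Viability was read in the same well by CellTiter-Fluor.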

[10] = test system: thyroid hormone receptor (rat, GH3 cells); test: qHTS assay to identify small molecule agonists of the thyroid receptor (TR) signaling pathway (AID 743066; calls by dose curve)
[11] = molecular target: Estrogen receptor (Homo sapiens) (UniProt P03372); test: qHTS assay to identify small molecule antagonists of the estrogen receptor alpha (ER-alpha) signaling pathway (AID 743069; active means well fitted curve in the direction sought with a large enough effect in the signal ratio in the repeat runs, not every such curve was filed as active; inconclusive means weak or mixed curves, or effect the other way; inactive means no such curve, though single readings can be large or run the other way; the % refers to the signal ratio)
Estrogen receptor (Homo sapiens), sequence (P03372 whole entry, looked up): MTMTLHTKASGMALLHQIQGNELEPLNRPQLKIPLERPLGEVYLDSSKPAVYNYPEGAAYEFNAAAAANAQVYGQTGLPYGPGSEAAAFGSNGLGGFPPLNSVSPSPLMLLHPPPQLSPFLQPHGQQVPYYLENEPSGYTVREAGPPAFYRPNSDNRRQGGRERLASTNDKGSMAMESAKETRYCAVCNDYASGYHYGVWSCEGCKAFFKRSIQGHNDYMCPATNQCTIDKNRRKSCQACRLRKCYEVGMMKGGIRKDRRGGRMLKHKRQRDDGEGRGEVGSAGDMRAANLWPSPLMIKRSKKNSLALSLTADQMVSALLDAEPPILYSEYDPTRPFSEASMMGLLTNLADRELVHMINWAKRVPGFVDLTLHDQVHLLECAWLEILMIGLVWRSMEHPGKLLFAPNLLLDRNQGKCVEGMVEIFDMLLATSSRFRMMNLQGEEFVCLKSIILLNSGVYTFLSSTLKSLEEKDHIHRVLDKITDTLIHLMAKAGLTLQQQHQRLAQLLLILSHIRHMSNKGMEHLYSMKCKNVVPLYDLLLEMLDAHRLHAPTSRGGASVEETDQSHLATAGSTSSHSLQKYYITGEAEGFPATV
Method in brief: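 Antagonist mode: compounds in DMSO were co-added with 17beta-estradiol to ER-alpha-bla HEK293 cells (2% charcoal-stripped serum) and left 18 h at 37C. Reporter inhibition was measured as FRET fluorescence after 2 h LiveBLAzer substrate at room temperature.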

[12] = qHTS assay to identify small molecule antagonists of the estrogen receptor alpha (ER-alpha) signaling pathway - cell viability counter screen (AID 743074; calls by dose curve;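 further: HEK293 cells carrying ER-alpha-UAS-bla reporter stimulated with 17beta-estradiol; nearly all actives have a fitted effect of over 45% in size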)
[13] = molecular target: Estrogen receptor (Homo sapiens) (UniProt P03372); test: qHTS assay to identify small molecule agonists of the estrogen receptor alpha (ER-alpha) signaling pathway (AID 743075; calls by dose curve;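 further: HEK293 GripTite cells with ER-alpha and UAS-driven beta-lactamase reporter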; further: potency means the concentration at half of the fitted maximal effect)
[14] = molecular target: Estrogen receptor (Homo sapiens) (UniProt P03372); test: qHTS assay to identify small molecule agonists of the estrogen receptor alpha (ER-alpha) signaling pathway using the BG1 cell line (AID 743079); further: nearly all actives have a fitted effect of over 20% in size; further: potency means the concentration at half of the fitted maximal effect
[15] = molecular target: Peroxisome proliferator-activated receptor gamma (Homo sapiens) (UniProt P37231); test: qHTS assay to identify small molecule agonists of the peroxisome proliferator-activated receptor gamma (PPARg) signaling pathway (AID 743094; active means well fitted activation curve with a large enough effect in the signal ratio in the repeat runs, not every such curve was filed as active; inconclusive means weak or mixed curves, or effect the other way; inactive means no such curve, though single readings can be large or run the other way; the % refers to the signal ratio)
Peroxisome proliferator-activated receptor gamma (Homo sapiens), sequence (P37231 whole entry, looked up): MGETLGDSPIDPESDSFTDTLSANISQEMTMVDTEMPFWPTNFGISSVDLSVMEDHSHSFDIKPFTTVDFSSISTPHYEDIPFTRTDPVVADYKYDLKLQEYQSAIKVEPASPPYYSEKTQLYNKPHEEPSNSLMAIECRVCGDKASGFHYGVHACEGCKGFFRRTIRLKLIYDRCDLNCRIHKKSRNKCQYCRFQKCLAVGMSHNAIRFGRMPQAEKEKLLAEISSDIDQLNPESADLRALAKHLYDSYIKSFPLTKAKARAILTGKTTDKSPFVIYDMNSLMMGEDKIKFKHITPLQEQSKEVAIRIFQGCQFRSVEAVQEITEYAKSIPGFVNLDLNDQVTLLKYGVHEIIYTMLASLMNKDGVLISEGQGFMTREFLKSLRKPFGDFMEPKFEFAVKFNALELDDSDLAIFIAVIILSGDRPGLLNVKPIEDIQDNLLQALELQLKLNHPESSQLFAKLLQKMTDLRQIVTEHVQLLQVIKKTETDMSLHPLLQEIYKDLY
Method in brief: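 Cell-based bla reporter, HEK293H background, PPARg-driven UAS. Pre-incubation 5 h, 37C, 5% CO2. Compound 17 h, 37C. Substrate 1 h RT; fluorescence.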

[16] = molecular target: Nuclear receptor subfamily 1 group I member 2 (Rattus norvegicus) (UniProt Q9R1A7); test: Rat pregnane X receptor (rPXR) activation by small molecules, qHTS assay (AID 1346983); conditions: rPXR luciferase reporter cells, One-Glo luminescence, 24 h; max activation: hits give high values; further: nearly all actives have a fitted effect of over 20% in size
Nuclear receptor subfamily 1 group I member 2 (Rattus norvegicus), sequence (Q9R1A7 whole entry, looked up): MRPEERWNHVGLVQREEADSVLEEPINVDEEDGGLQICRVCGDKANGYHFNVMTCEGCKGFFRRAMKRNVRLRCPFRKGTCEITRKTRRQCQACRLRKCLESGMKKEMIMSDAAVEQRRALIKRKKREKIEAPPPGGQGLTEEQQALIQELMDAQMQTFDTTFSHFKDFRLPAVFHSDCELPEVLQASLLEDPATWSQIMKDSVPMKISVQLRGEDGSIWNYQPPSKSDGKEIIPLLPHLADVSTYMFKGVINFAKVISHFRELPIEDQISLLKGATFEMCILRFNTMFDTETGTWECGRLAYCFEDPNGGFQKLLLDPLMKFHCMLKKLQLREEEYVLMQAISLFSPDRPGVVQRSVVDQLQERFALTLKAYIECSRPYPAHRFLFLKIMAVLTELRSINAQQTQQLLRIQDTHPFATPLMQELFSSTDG
Method in brief: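 Luminescent readout (One-Glo luciferase, 30 min room temperature) followed 24 hr compound treatment at 37 C of rPXR cells plated 2,000 per well and preincubated 5hr; qHTS format with compounds delivered in DMSO.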

[17] = molecular target: Nuclear receptor subfamily 1 group I member 2 (Homo sapiens) (UniProt O75469); test: CYP3A4 induction through human pregnane X receptor (PXR) by small molecules, qHTS assay (AID 1346984); further: nearly all actives have a fitted effect of over 40% in size; further: potency means the concentration at half of the fitted maximal effect
Method in brief: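 Human PXR activation is tracked via CYP3A4 promoter-luciferase in DPX-2 (HepG2) cells. Compounds treat cells for 24hr at 37C, and luminescence is read after One-Glo.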

[18] = molecular target: Nuclear receptor subfamily 1 group I member 2 (Homo sapiens) (UniProt O75469); test: Human pregnane X receptor (PXR) activation by small molecules, qHTS assay (AID 1346985); further: nearly all actives have a fitted effect of over 40% in size
Method in brief: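 DPX-2 cells (HepG2 co-transfected with a PXR response element and a CYP3A4-promoter luciferase construct) were seeded at 2,000 per well, rested 5 hr at 37C, then exposed to DMSO-dissolved compounds for 24 hr. Activation was read as luciferase luminescence.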

[19] = qHTS assay for small molecules that induce genotoxicity in human embryonic kidney cells expressing luciferase-tagged ATAD5 - cell viability (AID 651634; calls by dose curve; further: nearly all actives have a fitted effect of over 25% in size)
Method in brief: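 Quantitative high-throughput format. HEK293T cells expressing ATAD5 fused to luciferase were plated at 2,000 cells/well and treated 15.5 hr with compound versus DMSO. Viability was determined by fluorescent live-cell protease substrate, 30 min at 37C.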

[20] = qHTS assay for small molecule disruptors of the mitochondrial membrane potential (AID 720635); further: potency means the concentration at half of the fitted maximal effect
Method in brief: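 Mitochondrial membrane potential tracked with Mito-MPS dye, red aggregates (ex 540/em 590 nm) against green monomers (ex 490/em 535 nm). Compound treatment 1 hr at 37C, dye 30 min in HepG2.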
On the % scale 0 is the no-effect control and ±100 the full control effect.

CCCC(=O)OC(C(Cl)(Cl)Cl)P(=O)(OC)OC (configuration not stated)
active: Potency [14] 26.6 µM
inactive: Potency [1] | Potency [2] | Potency [3] | Potency [4] | Potency [5] | Potency [6] | Potency [7] | Potency [8] | Potency [9] | Potency [10] | Potency [11] | Potency [12] | Potency [13] | Potency [15] | max activation [16] 0.574% | Potency [17] | Potency [18]

CCCC(C)(COC(N)=O)COC(=O)NC1CC1 (configuration not stated)
inactive: Potency [1] | Potency [19] | Potency [20] | Potency [2] | Potency [3] | Potency [5] | Potency [6] | Potency [7] | Potency [8] | Potency [9] | Potency [10] | Potency [11] | Potency [12] | Potency [13] | Potency [14] | Potency [15] | Potency [17] | Potency [18]

CC(=O)OCC(=O)[C@H]1CC[C@H]2[C@@H]3CC[C@H]4C[C@H](O)CC[C@]4(C)[C@H]3C(=O)C[C@]12C
inactive: Potency [1] | Potency [19] | Potency [20] | Potency [2] | Potency [3] | Potency [4] | Potency [5] | Potency [6] | Potency [7] | Potency [8] | Potency [9] | Potency [10] | Potency [11] | Potency [12] | Potency [13] | Potency [14] | Potency [17] | Potency [18]

Clc1ccc2c(c1)C(c1ccccc1)=NCc1nncn1-2
inactive: Potency [1] | Potency [19] | Potency [20] | Potency [2] | Potency [3] | Potency [6] | Potency [7] | Potency [8] | Potency [9] | Potency [10] | Potency [11] | Potency [12] | Potency [13] | Potency [14] | Potency [15] | Potency [17] | Potency [18]

C[C@]12CC[C@H](OS(=O)(=O)O)CC1=CC[C@@H]1[C@@H]2CC[C@]2(C)C(=O)CC[C@@H]12
active: Potency [14] 13.3 µM
inactive: Potency [1] | Potency [19] | Potency [2] | Potency [5] | Potency [6] | Potency [7] | Potency [8] | Potency [10] | Potency [11] | Potency [12] | Potency [13] | Potency [15] | Potency [17] | Potency [18]

CCC1C(C)=NN=C(c2ccc(OC)c(OC)c2)c2cc(OC)c(OC)cc21 (configuration not stated)
inactive: Potency [2] | Potency [4] | Potency [6] | Potency [8] | Potency [9] | Potency [10] | Potency [12] | Potency [13] | Potency [14] | Potency [15] | max activation [16] -0.64% | Potency [17]

CCC1(c2ccccc2)C(=O)NC(=O)N(C(=O)c2ccccc2)C1=O (configuration not stated)
active: Potency [20] 23.7 µM | Potency [17] 28.2 µM
inactive: Potency [1] | Potency [19] | Potency [2] | Potency [4] | Potency [5] | Potency [7] | Potency [8] | Potency [10] | Potency [12] | Potency [15] | max activation [16] -3.53%

C[C@]12CCC(=O)C=C1C=C[C@@H]1[C@@H]2CC[C@@]2(C)[C@H]1CC[C@@]2(O)CCC(=O)O
inactive: Potency [19] | Potency [20] | Potency [2] | Potency [3] | Potency [7] | Potency [8] | Potency [9] | Potency [10] | Potency [15] | max activation [16] 4.24% | Potency [17] | Potency [18]

CCC/C=C/C=C/C(=O)O[C@H]1/C(=C/C(=O)OC)C[C@H]2C[C@H]([C@@H](C)O)OC(=O)C[C@H](O)C[C@@H]3C[C@H](OC(C)=O)C(C)(C)[C@](O)(C[C@@H]4C/C(=C/C(=O)OC)C[C@H](/C=C/C(C)(C)[C@]1(O)O2)O4)O3
inactive: Potency [19] | Potency [3] | Potency [7] | Potency [10] | Potency [11] | Potency [15] | max activation [16] 2.43%
active: Potency [20] 0.0038 µM | Potency [4] 0.0038 µM | Potency [5] 0.0038 µM | Potency [6] 0.0042 µM | Potency [8] 10.6 µM | Potency [9] 9.44 µM

Cc1cccc(C(C)c2cnc[nH]2)c1C (configuration not stated)
inactive: Potency [19] | Potency [20] | Potency [3] | Potency [7] | Potency [8] | Potency [9] | Potency [10] | Potency [12] | max activation [16] -0.62% | Potency [17] | Potency [18]

C=CC[C@]1(O)CC[C@H]2[C@@H]3CCC4=CCCC[C@@H]4[C@H]3CC[C@@]21C
inactive: Potency [1] | Potency [19] | Potency [2] | Potency [3] | Potency [5] | Potency [6] | Potency [7] | Potency [12] | Potency [15] | max activation [16] 1.23% | Potency [17]
active: Potency [20] 9.44 µM | Potency [13] 0.952 µM [inconclusive] | Potency [14] 0.376 µM

C[N+]1([O-])[C@@H]2CC[C@H]1CC(OC(=O)C(CO)c1ccccc1)C2 (some centres not stated)
inactive: Potency [19] | Potency [20] | Potency [2] | Potency [3] | Potency [4] | Potency [5] | Potency [6] | Potency [7] | Potency [8] | Potency [11] | Potency [12] | Potency [13] | Potency [14] | Potency [15] | max activation [16] -0.187% and -0.592% | Potency [17] | Potency [18]

C#CCN1CC(=O)N(COC(=O)C2C(C=C(C)C)C2(C)C)C1=O (configuration not stated)
inactive: Potency [19] | Potency [3] | Potency [4] | Potency [5] | Potency [6] | Potency [7] | Potency [8] | Potency [9] | Potency [10] | Potency [11] | Potency [12] | Potency [13] | Potency [14] | Potency [15] | max activation [16] 7.13% | Potency [18]

Cc1nnc2n1-c1ccc(Cl)cc1C(c1ccccc1Cl)=NC2
inactive: Potency [20] | Potency [2] | Potency [3] | Potency [4] | Potency [5] | Potency [6] | Potency [7] | Potency [8] | Potency [9] | Potency [10] | Potency [12] | max activation [16] 3.04% | Potency [17]
